Sampled rows, rich in hits. Any-hit rate of the full collection: about 3.6%.
LDHA inh = blocks human lactate dehydrogenase A. activity change, % (values are at about 110 or 230 µM). purified LDHA, NADH/diaphorase-resazurin fluorescence; active compounds read low. 480,000 tested, 0.15% active. P00338; in the data active = activity change below about -30%;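 also: plate controls were DMSO wells for no effect and wells without enzyme for full effect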
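Resorufin fluorescence (ex540/em590), read at 0 and 20 min after diaphorase/resazurin addition, reports the NADH left after a 5 min room-temperature reaction of 2 nM human LDH5 with 0.06 mM NADH and 0.2 mM pyruvate.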
D1 potentiator = human D1 dopamine receptor positive modulation; 360,000 tested, 0.036% active; potentiation, % at 10 µM; AID 504651; HEK293 TREx D1 cells, calcium flux, dopamine EC20 potentiation; P21728; in the data active = potentiation above about 30%; also: 0% is about no effect
D1 ag = agonists of human D1 dopamine receptor; activation, % at 2 µM; P21728; AID 504660; HEK293 T-REx D1 cells, calcium flux, agonist mode; 360,000 tested, 1% active; also: 0% is about no effect
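Inducible HEK293 T-REx D1 cells, force-coupled to calcium signalling, were plated at 4000 cells/well with tetracycline and held overnight at 30 C. After no-wash calcium dye loading, compound-evoked calcium rise over 180 s flagged agonists.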
TRHR agonist = TRH receptor (human) agonism; TRHR cells, calcium flux fluo-8, FDSS agonist mode; activation, % at 2 µM; 360,000 tested, 0.18% active; AID 493084; also: 0% is about no effect
Target sequence (P34981 whole entry, looked up): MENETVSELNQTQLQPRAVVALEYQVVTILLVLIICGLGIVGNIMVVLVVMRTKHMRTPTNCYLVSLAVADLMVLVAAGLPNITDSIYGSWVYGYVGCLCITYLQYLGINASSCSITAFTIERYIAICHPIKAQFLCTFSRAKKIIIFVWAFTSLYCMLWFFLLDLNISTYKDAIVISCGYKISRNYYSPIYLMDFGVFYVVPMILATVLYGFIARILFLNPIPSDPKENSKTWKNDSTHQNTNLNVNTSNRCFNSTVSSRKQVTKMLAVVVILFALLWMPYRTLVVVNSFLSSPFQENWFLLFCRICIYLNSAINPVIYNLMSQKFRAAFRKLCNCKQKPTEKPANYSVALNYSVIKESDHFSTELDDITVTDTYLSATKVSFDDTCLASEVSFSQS
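In this calcium-flux screen, cells bearing human TRHR are dye-loaded with fluo-8, baselined for 10 cycles, then exposed to library compounds; positive kinetic calcium responses during the agonist phase mark hits, with TRH as control.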
TRHR PAM = allosterically enhances the human TRH receptor; TRHR cells, fluo-8 calcium fluorescence, EC20 TRH enhancement; 360,000 tested, 0.66% active; enhancement, % at 2 µM; AID 493056; P34981; in the data active = enhancement above about 30%; also: 0% is about no effect
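TRHR-expressing cells loaded with fluo-8 calcium dye were read kinetically (ex 480/em 530) during compound addition, then stimulated with an EC20 of TRH (10 nM final). Enhancement of the Gq-mediated intracellular calcium response was scored.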
D1 antagonist = blocks dopamine activation of the human D1 receptor; P21728; HEK293 TREx D1 cells, calcium flux, dopamine EC80; active compounds read low; activity change, negative = inhibition, % at 10 µM; 360,000 tested, 3.2% active; in the data active = activity change below about -30%; also: % is scaled to controls: 0 for no effect and ±100 for the full control effect
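Tetracycline-induced HEK293 Trex D1 cells, force-coupled to calcium, dye-loaded; compounds added and read 180 s, then EC80 dopamine added and calcium flux tracked kinetically another 180 s.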
* marks the source's active call; other numbers are inactive results; nt = no result given. Rule as the data show it, unless noted: active = activation above about 30%; inactive = the rest.

SMILES	LDHA inh	D1 potentiator	D1 ag	TRHR agonist	TRHR PAM	D1 antagonist
O=C(COC(=O)c1cccc(OC(F)F)c1)NC(=O)NC1CCCCC1	0.9	-2.9	42.5*	-1.1	1.8	-11.5
CC(C)CCN=Cc1c(O)n(-c2ccccc2)c(=O)c2ccccc12	-5.5	-1.2	0.0	-1.6	-1.8	3.5
Fc1cccc(CNCc2ccc3c(c2)OCO3)c1	-7.9	2.1	1.5	0.4	12.6	6.2
OC(COCCOCCOCCOCc1ccccc1)C(O)COCCOCCOCCOCc1ccccc1 (stereo not drawn)	3.0	nt	nt	nt	nt	nt
CN1CCN(C(=O)CCn2c(=O)c3cccn3c3cccnc32)CC1	-2.9	-3.4	5.5	0.1	-0.7	-0.6
CN1CCN(CCCC(=O)c2ccc(F)cc2)CC1	0.0	-2.7	-0.2	-0.2	4.5	-5.2
OC(CNC1Cc2ccccc2C1)COc1ccc(Cl)cc1 (stereo not drawn)	-3.0	-3.3	39.6*	1.1	1.9	15.5
CS(=O)(=O)c1ccccc1C(=O)NCc1coc(-c2cccs2)n1	-9.4	nt	nt	nt	nt	nt
CCCCc1ccc(S(=O)(=O)N2CCN(C(=O)c3ccco3)CC2)cc1	0.5	-4.0	9.3	-0.1	-3.1	-31.4*
N#Cc1c(-c2ccccc2)cc(-c2ccccc2)nc1SCC(=O)NCC(=O)O	-102.2*	-4.0	-0.5	1.1	-2.1	11.2
O=S(=O)(c1ccccc1)c1nnn2c1nc(NCc1cccs1)c1sccc12	-0.2	-7.5	4.2	1.2	3.4	-17.3
CC1=C(C(=O)Nc2cc(Cl)ccc2C)C2(CCCCC2)OC1=O	-8.0	1.4	32.3*	0.2	7.4	14.6
O=C(NC1CC2CCCC(C1)N2Cc1ccccc1)C1CCCCC1 (stereo not drawn)	-6.4	-3.9	0.1	0.6	-11.5	2.0
CC(C)N(c1nnc(N)s1)C(C)C	-1.6	-6.2	-0.7	-0.1	6.4	-31.2*
CCOC(=O)c1cc(-c2ccccc2)sc1NC(=O)CC(C)C	3.7	-5.5	2.3	0.9	-2.0	-30.9*
O=C(Nc1cccn(Cc2ccccc2)c1=O)NC1CCCCC1	3.8	-7.5	3.1	-0.1	-7.2	4.3
Cc1cccc(CCN=c2c([N+](=O)[O-])nn(-c3ccccc3)n2O)c1	2.1	-4.1	2.8	-1.4	27.0	3.2
CCc1ccc(S(=O)(=O)c2nnn3c2nc(NC(C)C)c2sccc23)cc1	3.9	-7.0	2.7	0.1	-9.9	-32.7*
Brc1ccc(-c2ccc(CNCCSc3nnnn3-c3ccccc3)o2)cc1	1.6	8.6	14.4	3.7	4.1	20.7
CCOc1ccc2nc(NC(=O)C(CC)Sc3nc(C)cc(=O)[nH]3)sc2c1 (stereo not drawn)	-2.8	-3.8	0.2	-0.8	0.4	-42.2*
CC(=O)OC1C2CCC1C([N+]1(C)CCCCC1)CC2 (stereo not drawn)	-33.9*	-3.6	1.9	1.4	-1.4	21.8
OCCN1CCN(CC/C=C2/c3ccccc3Sc3ccc(Cl)cc32)CC1	-6.2	-5.3	26.6	-0.6	0.3	-100.2*
CCC(C)Nc1oc(/C=C/c2cccc(OC)c2)nc1C#N (stereo not drawn)	0.8	nt	nt	nt	nt	nt
O=C(c1ccccc1)N1N=C(c2ccccc2)CC1c1cccs1 (stereo not drawn)	1.4	-8.9	3.9	1.4	3.7	-66.7*
O=C(Cn1c(=O)oc2cc(S(=O)(=O)N3CCCC3)ccc21)N1CCc2ccccc2C1	0.1	nt	6.1	0.1	-11.4	-0.9
SMILES	LDHA inh	D1 potentiator	D1 ag	TRHR agonist	TRHR PAM	D1 antagonist
CCOc1ccc(S(=O)(=O)NCCC(=O)NCC(c2ccc(F)cc2)N2CCOCC2)cc1 (stereo not drawn)	-0.9	-17.1	0.8	-0.1	1.6	-77.8*
CC(C)(C)N(Cc1ccccc1)C(=O)CN1C(=O)NC2(CCCCCC2)C1=O	-3.7	nt	1.1	0.2	5.7	-75.2*
O=C(Nc1cccc(Cl)c1)NC1CC2CCC(C1)N2Cc1ccco1 (stereo not drawn)	-1.2	-7.3	18.9	0.1	-6.5	-40.7*
O=C(C1=C[C@@H](c2ccc(Br)cc2)C[C@@H](OCc2ccc(CO)cc2)O1)N1CCOCC1	-10.5	-0.2	1.7	0.7	0.9	-2.6
COC(=O)N/N=C/c1ccccc1OCC(=O)O	-4.4	nt	nt	nt	nt	nt
CCCN1CCN(c2nnc(-n3cccc3CN3CCN(c4ccccc4)CC3)s2)CC1	4.0	nt	nt	nt	nt	nt
COc1ccccc1NC(=S)NCc1ccc(F)cc1	-9.6	-1.4	6.0	-1.4	-0.3	-3.1
N/C(=N\N=C/c1ccc(F)cc1)N/N=C\c1ccc(F)cc1	-2.1	-10.5	10.6	-0.6	5.0	-59.5*

Assay outcomes deposited in PubChem BioAssay by National Center for Advancing Translational Sciences (NCATS).
